# Test results reported in paper PMC7862700, “An all-to-all approach to the identification of sequence-specific readers for epigenetic DNA modifications on cytosine”.
# Tests used:
# Experiment in all cases: DAPPL (digital affinity profiling via proximity ligation, sequencing); 10 mM Tris-HCl pH 7.5, 50 mM NaCl, 1 mM DTT, 4% glycerol, room temperature, 30 min; GST-TFs on glutathione beads, 16-mer random dsDNA library, 0.1% formaldehyde crosslink after washing; high values mean tight binding
# Conditions in all cases: protein: recombinant; tags: N-terminal GST; dsDNA, one strand shown
# FLI1 = target: T1, FLI1 (Homo sapiens, UniProt Q01543 1-452)
# T1 sequence: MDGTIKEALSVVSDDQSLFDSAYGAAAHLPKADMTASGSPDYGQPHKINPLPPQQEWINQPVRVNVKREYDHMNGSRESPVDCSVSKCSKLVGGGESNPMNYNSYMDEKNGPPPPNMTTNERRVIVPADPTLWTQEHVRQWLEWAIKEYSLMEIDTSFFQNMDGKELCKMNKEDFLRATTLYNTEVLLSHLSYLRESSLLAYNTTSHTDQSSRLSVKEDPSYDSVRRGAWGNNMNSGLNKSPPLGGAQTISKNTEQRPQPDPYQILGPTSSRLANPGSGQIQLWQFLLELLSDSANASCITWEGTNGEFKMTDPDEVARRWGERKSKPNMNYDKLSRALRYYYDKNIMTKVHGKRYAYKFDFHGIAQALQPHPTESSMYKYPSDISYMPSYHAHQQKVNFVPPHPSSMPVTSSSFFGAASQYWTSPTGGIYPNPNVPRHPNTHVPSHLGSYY
# Summary of the method: (§1)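 Human transcription factors fused to GST were expressed in yeast, captured on glutathione beads, given DNA barcodes and pooled with a GST-only negative control. Pools were incubated with 200 nmole of a 16-mer random double-stranded DNA library in Tris/NaCl/DTT/glycerol buffer at room temperature for 30 min. They were then washed, crosslinked with 0.1% formaldehyde, proximity-ligated (BsaI/T4 ligase, 1 h, 37 °C), PCR-amplified and sequenced on an Illumina NextSeq500. Binding signal is each 6-mer's read frequency for a factor divided by its frequency for the GST control.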
# GABPA = target: T2, GABPA (Homo sapiens, UniProt Q06546 1-454)
# T2 sequence: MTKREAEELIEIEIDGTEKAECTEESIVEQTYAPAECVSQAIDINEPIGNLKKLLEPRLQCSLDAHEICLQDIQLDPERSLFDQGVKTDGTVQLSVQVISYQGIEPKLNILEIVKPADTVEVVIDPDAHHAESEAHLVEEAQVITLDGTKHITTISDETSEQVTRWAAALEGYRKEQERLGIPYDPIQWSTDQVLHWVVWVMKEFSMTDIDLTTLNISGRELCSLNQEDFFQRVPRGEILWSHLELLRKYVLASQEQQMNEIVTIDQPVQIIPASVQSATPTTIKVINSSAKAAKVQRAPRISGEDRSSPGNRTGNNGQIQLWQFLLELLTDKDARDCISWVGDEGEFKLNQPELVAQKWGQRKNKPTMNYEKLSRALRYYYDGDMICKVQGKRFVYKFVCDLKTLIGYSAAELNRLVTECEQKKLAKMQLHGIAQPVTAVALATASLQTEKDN
# Summary of the method: as §1
# ERG = target: T3, ERG (Homo sapiens, UniProt P11308 1-479)
# T3 sequence: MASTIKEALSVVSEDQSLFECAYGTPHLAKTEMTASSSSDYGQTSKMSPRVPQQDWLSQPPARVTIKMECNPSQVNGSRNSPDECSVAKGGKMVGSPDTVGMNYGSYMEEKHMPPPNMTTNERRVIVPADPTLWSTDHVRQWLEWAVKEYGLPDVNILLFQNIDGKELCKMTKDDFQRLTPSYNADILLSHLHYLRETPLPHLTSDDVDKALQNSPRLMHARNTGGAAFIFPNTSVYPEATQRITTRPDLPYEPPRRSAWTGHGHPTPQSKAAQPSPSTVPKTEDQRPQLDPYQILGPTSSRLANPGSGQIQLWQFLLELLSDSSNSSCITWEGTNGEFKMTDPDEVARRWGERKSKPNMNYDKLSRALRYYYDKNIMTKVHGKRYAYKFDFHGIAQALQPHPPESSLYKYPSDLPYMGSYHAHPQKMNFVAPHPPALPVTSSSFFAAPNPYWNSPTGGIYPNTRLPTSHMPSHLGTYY
# Summary of the method: as §1
# ELF1 = ELF1 (Homo sapiens, UniProt P32519 1-619)
# ELF1, sequence (P32519 whole entry): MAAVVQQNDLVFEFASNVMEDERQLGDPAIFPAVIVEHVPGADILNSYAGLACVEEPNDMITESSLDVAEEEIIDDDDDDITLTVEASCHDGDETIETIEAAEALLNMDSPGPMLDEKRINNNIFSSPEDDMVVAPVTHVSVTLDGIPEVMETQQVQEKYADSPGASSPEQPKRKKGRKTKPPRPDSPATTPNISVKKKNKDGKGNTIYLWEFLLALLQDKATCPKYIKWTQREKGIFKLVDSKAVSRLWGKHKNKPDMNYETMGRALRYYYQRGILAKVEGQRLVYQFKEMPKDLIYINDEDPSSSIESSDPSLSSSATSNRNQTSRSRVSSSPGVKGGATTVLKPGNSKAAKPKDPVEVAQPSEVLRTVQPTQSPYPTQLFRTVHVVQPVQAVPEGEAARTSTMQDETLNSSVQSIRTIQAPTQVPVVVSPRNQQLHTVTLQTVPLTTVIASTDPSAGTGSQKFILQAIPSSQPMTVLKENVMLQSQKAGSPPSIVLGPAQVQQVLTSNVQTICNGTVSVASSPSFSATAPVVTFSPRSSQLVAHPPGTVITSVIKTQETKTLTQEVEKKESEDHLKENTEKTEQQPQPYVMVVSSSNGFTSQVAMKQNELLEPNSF
# Summary of the method: as §1
# EHF = target: T4, EHF (Homo sapiens, UniProt Q9NZC4 1-300)
# T4 sequence: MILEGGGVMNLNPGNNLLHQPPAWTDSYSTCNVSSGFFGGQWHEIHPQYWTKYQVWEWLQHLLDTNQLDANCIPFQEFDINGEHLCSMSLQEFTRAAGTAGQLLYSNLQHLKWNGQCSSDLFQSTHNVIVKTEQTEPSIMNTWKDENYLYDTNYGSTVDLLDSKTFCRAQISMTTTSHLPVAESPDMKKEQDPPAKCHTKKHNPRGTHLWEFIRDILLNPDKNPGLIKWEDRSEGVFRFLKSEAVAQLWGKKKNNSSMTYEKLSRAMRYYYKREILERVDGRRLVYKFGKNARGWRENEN
# Summary of the method: as §1
# SPIB = SPIB (Homo sapiens, UniProt Q01892 1-262)
# SPIB, sequence (Q01892 whole entry): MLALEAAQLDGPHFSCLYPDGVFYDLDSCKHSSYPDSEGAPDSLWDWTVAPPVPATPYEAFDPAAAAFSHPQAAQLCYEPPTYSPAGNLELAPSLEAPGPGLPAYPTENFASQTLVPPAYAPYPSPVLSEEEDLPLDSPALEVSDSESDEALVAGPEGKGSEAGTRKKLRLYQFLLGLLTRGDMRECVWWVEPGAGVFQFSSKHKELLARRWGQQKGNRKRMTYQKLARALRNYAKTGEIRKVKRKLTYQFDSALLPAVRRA
# Summary of the method: as §1
# ELK3 = target: T5, ELK3 (Homo sapiens, UniProt P41970 1-407)
# T5 sequence: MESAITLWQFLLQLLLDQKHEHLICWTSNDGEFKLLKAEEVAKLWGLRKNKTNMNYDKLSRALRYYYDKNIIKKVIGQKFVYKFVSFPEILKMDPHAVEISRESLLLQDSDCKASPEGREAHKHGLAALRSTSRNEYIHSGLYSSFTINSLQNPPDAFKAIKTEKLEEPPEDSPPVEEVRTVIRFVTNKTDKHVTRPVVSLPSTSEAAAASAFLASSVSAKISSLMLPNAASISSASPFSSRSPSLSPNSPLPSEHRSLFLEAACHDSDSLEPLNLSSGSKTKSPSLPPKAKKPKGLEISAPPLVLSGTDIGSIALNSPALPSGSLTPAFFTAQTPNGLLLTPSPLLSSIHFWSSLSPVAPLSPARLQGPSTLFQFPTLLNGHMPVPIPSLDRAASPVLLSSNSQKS
# Summary of the method: as §1
# SPIC = target: T6, SPIC (Homo sapiens, UniProt Q8N5J4 1-248)
# T6 sequence: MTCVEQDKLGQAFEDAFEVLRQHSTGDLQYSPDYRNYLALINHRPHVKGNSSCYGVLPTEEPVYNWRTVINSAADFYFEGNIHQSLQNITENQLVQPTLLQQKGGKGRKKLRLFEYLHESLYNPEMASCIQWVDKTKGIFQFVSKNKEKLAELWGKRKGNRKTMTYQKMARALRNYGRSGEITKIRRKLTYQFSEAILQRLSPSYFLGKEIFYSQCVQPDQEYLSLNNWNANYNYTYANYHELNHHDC
# Summary of the method: as §1
# ELF4 = ELF4 (Homo sapiens, UniProt Q99607 1-663)
# ELF4, sequence (Q99607 whole entry): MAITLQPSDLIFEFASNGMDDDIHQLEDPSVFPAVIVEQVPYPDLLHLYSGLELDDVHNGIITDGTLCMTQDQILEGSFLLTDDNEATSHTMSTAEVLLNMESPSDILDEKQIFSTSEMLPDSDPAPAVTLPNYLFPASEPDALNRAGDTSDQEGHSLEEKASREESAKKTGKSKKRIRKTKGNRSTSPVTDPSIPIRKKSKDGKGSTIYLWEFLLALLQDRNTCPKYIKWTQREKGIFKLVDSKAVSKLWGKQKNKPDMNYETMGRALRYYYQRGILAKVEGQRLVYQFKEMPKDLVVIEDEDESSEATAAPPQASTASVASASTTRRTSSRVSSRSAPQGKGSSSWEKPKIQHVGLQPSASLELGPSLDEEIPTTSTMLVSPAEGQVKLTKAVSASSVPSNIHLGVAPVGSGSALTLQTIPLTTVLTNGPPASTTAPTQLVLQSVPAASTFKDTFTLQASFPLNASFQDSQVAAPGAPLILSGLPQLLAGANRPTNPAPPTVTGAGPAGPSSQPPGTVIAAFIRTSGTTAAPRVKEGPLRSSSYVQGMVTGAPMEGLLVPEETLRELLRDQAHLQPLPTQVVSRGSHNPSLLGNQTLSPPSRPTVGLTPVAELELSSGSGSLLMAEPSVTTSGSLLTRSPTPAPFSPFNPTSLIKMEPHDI
# Summary of the method: as §1
# ELK4 = target: T7, ELK4 (Homo sapiens, UniProt P28324-2 1-405)
# T7 sequence: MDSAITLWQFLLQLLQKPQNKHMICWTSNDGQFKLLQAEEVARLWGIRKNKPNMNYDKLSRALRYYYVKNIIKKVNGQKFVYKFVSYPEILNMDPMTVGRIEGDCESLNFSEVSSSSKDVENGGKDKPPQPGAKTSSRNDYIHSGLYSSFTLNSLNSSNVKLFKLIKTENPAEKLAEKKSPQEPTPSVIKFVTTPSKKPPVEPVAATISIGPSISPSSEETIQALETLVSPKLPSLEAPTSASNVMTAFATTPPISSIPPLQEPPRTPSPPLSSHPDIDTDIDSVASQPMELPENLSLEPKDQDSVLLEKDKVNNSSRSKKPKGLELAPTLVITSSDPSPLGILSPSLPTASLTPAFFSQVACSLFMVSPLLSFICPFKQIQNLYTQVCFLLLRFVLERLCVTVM
# Summary of the method: as §1
# ETV2 = target: T8, ETV2 (Homo sapiens, UniProt O00321 1-342)
# T8 sequence: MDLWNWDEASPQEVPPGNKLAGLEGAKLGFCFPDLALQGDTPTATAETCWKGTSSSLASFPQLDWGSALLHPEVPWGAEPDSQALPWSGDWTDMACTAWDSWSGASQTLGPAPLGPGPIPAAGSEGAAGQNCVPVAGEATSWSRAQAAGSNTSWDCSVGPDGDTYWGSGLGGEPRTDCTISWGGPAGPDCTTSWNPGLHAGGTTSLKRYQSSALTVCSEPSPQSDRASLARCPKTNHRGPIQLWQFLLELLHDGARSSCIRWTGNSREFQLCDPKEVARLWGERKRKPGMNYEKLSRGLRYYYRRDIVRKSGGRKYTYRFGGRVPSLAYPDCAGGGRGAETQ
# Summary of the method: as §1
# ELF3 = target: T9, ELF3 (Homo sapiens, UniProt P78545 1-371)
# T9 sequence: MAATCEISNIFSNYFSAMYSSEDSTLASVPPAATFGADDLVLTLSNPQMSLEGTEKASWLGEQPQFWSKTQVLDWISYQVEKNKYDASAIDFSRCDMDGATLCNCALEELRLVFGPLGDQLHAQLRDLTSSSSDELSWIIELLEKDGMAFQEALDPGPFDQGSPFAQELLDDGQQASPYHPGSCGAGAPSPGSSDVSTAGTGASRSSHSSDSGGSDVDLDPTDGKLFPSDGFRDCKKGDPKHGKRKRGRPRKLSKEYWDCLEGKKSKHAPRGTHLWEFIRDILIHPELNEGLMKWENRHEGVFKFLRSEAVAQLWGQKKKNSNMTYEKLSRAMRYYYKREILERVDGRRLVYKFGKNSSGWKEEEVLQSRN
# Summary of the method: as §1
# ERF = target: T10, ERF (Homo sapiens, UniProt P50548 1-548)
# T10 sequence: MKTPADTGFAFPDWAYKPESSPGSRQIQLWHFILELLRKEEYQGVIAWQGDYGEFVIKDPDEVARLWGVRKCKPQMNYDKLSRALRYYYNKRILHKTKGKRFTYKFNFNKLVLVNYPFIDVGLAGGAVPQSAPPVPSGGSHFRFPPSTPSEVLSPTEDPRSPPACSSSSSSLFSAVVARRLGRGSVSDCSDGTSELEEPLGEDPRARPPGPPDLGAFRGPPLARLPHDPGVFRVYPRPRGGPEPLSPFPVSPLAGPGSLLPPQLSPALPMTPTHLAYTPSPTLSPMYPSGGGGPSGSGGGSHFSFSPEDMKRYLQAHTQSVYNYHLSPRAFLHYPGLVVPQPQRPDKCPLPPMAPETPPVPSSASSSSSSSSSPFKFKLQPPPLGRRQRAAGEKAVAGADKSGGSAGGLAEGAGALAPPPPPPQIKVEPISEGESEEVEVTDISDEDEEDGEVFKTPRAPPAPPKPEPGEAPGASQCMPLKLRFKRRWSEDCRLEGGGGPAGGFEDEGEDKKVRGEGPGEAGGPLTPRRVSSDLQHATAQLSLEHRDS
# Summary of the method: as §1
# ETV3L = target: T11, ETV3L (Homo sapiens, UniProt Q6ZN32 1-361)
# T11 sequence: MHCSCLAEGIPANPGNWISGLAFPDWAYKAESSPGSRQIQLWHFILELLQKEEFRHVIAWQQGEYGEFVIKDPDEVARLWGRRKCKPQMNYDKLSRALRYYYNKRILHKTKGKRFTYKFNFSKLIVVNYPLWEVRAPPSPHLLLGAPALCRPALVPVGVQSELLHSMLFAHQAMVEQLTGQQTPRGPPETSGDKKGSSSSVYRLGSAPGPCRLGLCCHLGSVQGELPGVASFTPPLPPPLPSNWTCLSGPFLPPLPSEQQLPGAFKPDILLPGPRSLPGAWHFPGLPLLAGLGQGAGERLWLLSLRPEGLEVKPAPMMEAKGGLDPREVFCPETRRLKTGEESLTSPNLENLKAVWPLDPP
# Summary of the method: as §1
# ETV7 = target: T12, ETV7 (Homo sapiens, UniProt Q9Y603 1-341)
# T12 sequence: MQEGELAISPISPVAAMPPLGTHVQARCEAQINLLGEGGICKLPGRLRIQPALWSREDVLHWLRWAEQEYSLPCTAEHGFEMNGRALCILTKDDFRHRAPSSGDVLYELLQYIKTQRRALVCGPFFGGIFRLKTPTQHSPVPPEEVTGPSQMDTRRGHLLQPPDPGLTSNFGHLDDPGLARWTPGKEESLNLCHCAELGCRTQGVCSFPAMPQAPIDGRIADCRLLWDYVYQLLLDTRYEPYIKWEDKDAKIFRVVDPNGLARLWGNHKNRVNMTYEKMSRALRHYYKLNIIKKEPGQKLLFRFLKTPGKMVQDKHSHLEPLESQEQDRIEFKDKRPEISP
# Summary of the method: as §1
sequence,measurement,setting,value
CTAGCC,binding signal,FLI1,"1.07 fold enrichment (6-mer frequency, TF over GST control)"
same,binding signal,GABPA,"1 fold enrichment (6-mer frequency, TF over GST control)"
same,binding signal,ERG,"1.01 fold enrichment (6-mer frequency, TF over GST control)"
same,binding signal,ELF1,"1.07 fold enrichment (6-mer frequency, TF over GST control)"
same,binding signal,EHF,"1 fold enrichment (6-mer frequency, TF over GST control)"
same,binding signal,SPIB,"1.02 fold enrichment (6-mer frequency, TF over GST control)"
same,binding signal,ELK3,"1.1 fold enrichment (6-mer frequency, TF over GST control)"
same,binding signal,SPIC,"1.08 fold enrichment (6-mer frequency, TF over GST control)"
same,binding signal,ELF4,"1.01 fold enrichment (6-mer frequency, TF over GST control)"
same,binding signal,ELK4,"1.1 fold enrichment (6-mer frequency, TF over GST control)"
same,binding signal,ETV2,"1.06 fold enrichment (6-mer frequency, TF over GST control)"
same,binding signal,ELF3,"1.04 fold enrichment (6-mer frequency, TF over GST control)"
same,binding signal,ERF,"1.13 fold enrichment (6-mer frequency, TF over GST control)"
same,binding signal,ETV3L,"1.06 fold enrichment (6-mer frequency, TF over GST control)"
same,binding signal,ETV7,"1.02 fold enrichment (6-mer frequency, TF over GST control)"
